The values below come from PubChem BioAssay.

Records with an inconclusive call do not appear. Calls of active or inactive are those of the source. Rule as the data show it, unless noted: active = inhibition above about 80%; inactive = the rest.

Experiment [1] is described as follows: protection against mutant huntingtin cytotoxicity, PC12 cells, LDH release (AID 1610). The conditions noted are these: PC12 mutant huntingtin toxicity, final LDH at 4 uM, stronger effect = lower value. In general terms: Release of lactate dehydrogenase indicates damage to the cell membrane.
The nature of experiment [2]: CRL2098 osteosarcoma cell growth inhibition, synergistic combos for chromothripsis tumors, BGB or cisplatin IC20 combos (AID 1671454).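 Also: cells exposed for 96 h before readout; 0% = vehicle DMSO and 100% = killing by high DMSO.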 The following applies: CRL2098 osteosarcoma cells, drug combinations, stronger effect = higher value.
Experiment [3] is described as follows: HD-MB03 medulloblastoma cell growth inhibition, synergistic combos for chromothripsis tumors, BGB or cisplatin IC20 combos (AID 1671455; in the data active = inhibition above about 83%;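 also: 0% = vehicle DMSO and 100% = high DMSO as cytotoxic control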). The following applies: HD-MB03 medulloblastoma cells, stronger effect = higher value.
Experiment [4] is described as follows: UWB1.289 ovarian carcinoma cell growth inhibition, synergistic combos for chromothripsis tumors, BGB or cisplatin combos (AID 1671456).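 Also: cells exposed to compound for four days; 0% = vehicle DMSO and 100% = killing by high DMSO.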 The following applies: UWB1.289 ovarian carcinoma cells, stronger effect = higher value.
Experiment [5] is described as follows: LFS_MB_2R medulloblastoma cell growth inhibition, synergistic combos for chromothripsis tumors, cisplatin combos (AID 1671457).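 Also: cells exposed to compound for four days before readout.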 The conditions noted are these: LFS_MB_2R medulloblastoma cells, stronger effect = higher value.
Experiment [6] can be described thus: UWB1.289_BRCA1 ovarian cancer growth, cell-based, BGB or cisplatin combinations (AID 1671459). The conditions noted are these: UWB1.289 BRCA1 ovarian carcinoma, drug combinations, stronger effect = higher value.
Experiment [7] is described as follows: human astrocyte viability loss, single and combined drugs, cytotoxicity control for chromothriptic childhood tumor combination screen, cell-based, BGB or cisplatin IC20 combos (AID 1671460).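 Also: cells exposed to compounds for 96 hours before viability readout; 0% = vehicle and 100% = killing control.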 The conditions noted are these: Human astrocytes, drug combinations, stronger effect = higher value.
Setting [8] is: measured here: combination with BGB at IC20, at 0.5 µM.
Where [9] appears, read: measured here: combination with cisplatin at IC20, at 0.5 µM.
The mark [10] stands for this setting: measured here: combo with BGB at IC20, at 0.5 µM.
Setting [11] is: measured here: combo with cisplatin at IC20, at 0.5 µM.
[12] abbreviates: measured here: inhibition with BGB combination, at 0.05 µM.
Setting [13] is: measured here: inhibition with cisplatin combination, at 0.05 µM.
[14] abbreviates: measured here: combination with cisplatin, at 0.5 µM.
Where [15] appears, read: measured here: combination with cisplatin, at 5 µM.
The mark [16] stands for this setting: BGB combination, concentration series, at 5 µM.
[17] abbreviates: cisplatin combination, concentration series, at 5 µM.
The mark [18] stands for this setting: measured here: combo with BGB IC20, at 0.5 µM.
The mark [19] stands for this setting: measured here: combo with cisplatin IC20, at 0.5 µM.

`O=c1cc(-c2ccc(O)cc2)oc2cc(O)cc(O)c12` came in with a normalised LDH release in experiment [1] of 0.887.
On the same count and under the same terms, then `COc1ccc(-c2coc3cc(O)cc(O)c3c2=O)cc1`, with 1.03.
Turning to `O=c1c(O)c(-c2ccc(O)c(O)c2)oc2cc(O)ccc12`, the inhibition in experiment [2] (at 0.5 µM) is 3.92% (inactive); in experiment [2] (setting [8]), -8.68%; in experiment [2] (setting [9]), 27.9%; in experiment [3] (at 0.5 µM), -0.08% (inactive); in experiment [3] (setting [10]) it was 1.14%; in experiment [3] (setting [11]), -0.856%. For the same compound, the inhibition was 3.05% (inactive) in experiment [4] (at 0.5 µM); 1.82% in experiment [4] (setting [12]); -4.79% in experiment [4] (setting [13]); 1.64% (inactive) in experiment [5] (at 0.5 µM); -4.17% in experiment [5] (setting [14]); -0.986% in experiment [5] (setting [15]). The inhibition is 14.5% in experiment [6] (setting [16]); 1.05% (inactive) in experiment [6] (at 0.5 µM); 19.6% in experiment [6] (setting [17]); 10.6% (inactive) in experiment [7] (at 0.5 µM); 1.09% in experiment [7] (setting [18]); 26.6% in experiment [7] (setting [19]).
As to `CCn1nc(C(=O)O)c(=O)c2cc3c(cc21)OCO3`, the inhibition in experiment [2] (at 0.5 µM) is -51.5% (inactive); in experiment [2] (setting [8]) it was -50.7%; in experiment [2] (setting [9]), -58%; in experiment [3] (at 0.5 µM), -4.61% (inactive); in experiment [3] (setting [10]), -9.5%; in experiment [3] (setting [11]), -2.73%. Besides, the inhibition in experiment [4] (at 0.5 µM) was -2.26% (inactive); in experiment [4] (setting [12]), -31.4%; in experiment [4] (setting [13]), -13.5%; in experiment [5] (at 0.5 µM), -9.44% (inactive); in experiment [5] (setting [14]) it was -16.5%; in experiment [5] (setting [15]), -17.7%. Also, the inhibition in experiment [6] (setting [16]) is 14%; in experiment [6] (at 0.5 µM) it was -2.39% (inactive); in experiment [6] (setting [17]), 6.77%; in experiment [7] (at 0.5 µM), 10.8% (inactive); in experiment [7] (setting [18]), 8.46%; in experiment [7] (setting [19]), 10.9%.

The inhibition is the change of the read-out against control, counted positive when it falls.
